The whole screen tested about 68,000 compounds, of which about 2,700 (4%) showed an effect of 50% or more. Many of the other results were omitted from the sample, so strong results are more common in it than they were.

This assay has as its system Plasmodium berghei. Description: Screen against P. berghei liver stage (PbLuc), transformed with Luciferase, at 2uM. It counts as functional, HepG2. Conditions: tested at 2 uM.
For `NC(=O)N1CCCC(c2nc(-c3cccnn3)no2)C1` (configuration not stated), the INHIBITION is 19.39%.

As for `Cc1[nH]/c(=N\C(=O)c2csc(NC3CCCC3)n2)sc1C`, the INHIBITION was determined as 34.93%. The figure for `Cc1nc(N)ncc1C(=O)N1CCCC1(C)C(=O)N(C)C` (configuration not stated) is 50.17%. The same measure for `CC(NCc1cccs1)c1ccc(OCc2nccn2C)cc1` (configuration not stated): 63.46%; for `N#Cc1ccc(CN2CCNC(=O)C2c2cccs2)cc1` (configuration not stated): -15.67%; for `CC1=Nc2c(c(O)nn2C2CCOCC2)C(c2cccnc2)S1` (configuration not stated): 18.76%.

With `CNC(=O)CN1CC[C@H]2CN(C(=O)c3ccc(C)nc3)C[C@H]2C1`, the INHIBITION is recorded as 40.83%.

`Cc1ccc(-c2noc(C3CCN3C(=O)c3cc[nH]n3)n2)s1` (configuration not stated): the INHIBITION is -24.35%. The figure for `O=C(O)[C@]12CCCN(Cc3ccccc3)C[C@H]1CN(c1ncccn1)C2` is -0.75%. For the molecule `CN(C)c1cc2c(nn1)CCN(C(=O)c1cc3c(s1)CCCC3)C2`, the INHIBITION is recorded as 28.39%.

Regarding `Cn1ncc2c1NC(=O)CC2c1ccccc1Cl` (configuration not stated), the INHIBITION amounted to 33.16%. The same measure for `CCCn1ccnc1CN1CCc2[nH]cnc2C1Cc1ccccc1` (configuration not stated): -76.22%; for `CC(=O)N1CCc2nc(N3CCCC3)nc(C)c2C1`: 15.57%; for `Cc1nc(C)n(CC2CCCN2CC(=O)Nc2ccncc2)n1` (configuration not stated): -40.36%. Consider `Cc1ncc(S(C)(=O)=O)c(N2CCCCCC2)n1`, for which the INHIBITION was 2.97%. On to `CN1CCc2[nH]cnc2C12CCN(C(=O)c1noc3c1CCCC3)CC2`, for which the INHIBITION is reported as -15.03%. The same measure for `c1ccn2cc(CN3CCCC(c4ccn[nH]4)C3)nc2c1` (configuration not stated): 13.4%. The same measure for `CN(C)C(=O)COC[C@]12COC[C@H]1CN(Cc1ccccc1)C2`: 42.18%. `CN(C)Cc1nnc(C2CCCN(c3nccc4ccccc34)C2)n1C` (configuration not stated): the INHIBITION was determined as 63.01%. The figure for `Cc1noc(C)c1S(=O)(=O)NC(=O)COc1ccc(C(C)C)cc1` is 19.71%; for `O=C(Cn1ccc2cc(Br)ccc21)NCc1ccc(C(=O)O)cc1` it is 18.15%; for `COc1ccc2c(c1)OCC(CNC1CCc3ncnn3C1)=C2` (configuration not stated) it is -34.12%. The figure for `COCCCNC(=O)C1CCN(CC2(O)CCC(C)CC2)CC1` (configuration not stated) is 54.69%. In the case of `Cc1sc(-c2ccco2)nc1C(=O)N(CC(N)=O)C1CCCC1`, the INHIBITION was determined as 61.82%. The figure for `CNC(=O)COc1ccc(CNCc2c(C)nn(C)c2N(C)C)cc1` is -5.7%; for `Cc1nc(N2CCCC2)nc2c1CCN(C(=O)CC1CC1)CC2` it is -24.79%; for `CC(C)N(C)Cc1cncc2c1CCN(Cc1ccoc1)C2` it is 1.81%. Turning to `O=C(c1cnc(OCC(F)(F)F)c(Cl)c1)N1CCc2ccc(O)cc2C1`, the INHIBITION came to 64.2%. The figure for `O=C(NCC1CCCO1)c1nc2c(s1)CCCN2Cc1ccccc1` (configuration not stated) is 29.3%; for `COc1cc(C(=O)NS(=O)(=O)c2cccc(C#N)c2)cc(OC)c1C` it is -15.28%. The same measure for `Cc1nc2n(n1)CC(NCC(=O)Nc1cc(C)on1)CC2` (configuration not stated): -2.87%; for `CN(C)Cc1cnc2n1CCN(C(=O)NC1CCCC1)CC2`: 16.03%. The figure for `CCN(CC)C(=O)CSc1sc2c(O)cc(=O)[nH]c2c1C(N)=O` is -56.02%; for `O=C(NCc1nnc2n1CCC2)N1CCC2(CCCCC2)CC1` it is 26.74%; for `CN1CCN(C(=O)C[C@@H]2COC[C@H]3CN(c4ccncn4)C[C@@H]23)CC1` it is -69.07%.

Turning to `O=C(c1ccc(-n2cnnc2)cc1Cl)N1CCCC2(CCNC2)C1` (configuration not stated), the INHIBITION is 57.75%. The figure for `Cc1nc(CN(C)C2CCN(CCc3cnn(C)c3)C2)no1` (configuration not stated) is 31.7%; for `COc1c(C2CCCN2C(=O)c2ccnc(N(C)C)c2)c(C)nn1C` (configuration not stated) it is 30.91%. On to `O=C(c1cscn1)N1C[C@H]2CCCC(OCc3cccnc3)[C@H]2C1` (some centres not stated), for which the INHIBITION worked out at -16.41%.

For `Cc1nc(-c2ccc(S(=O)(=O)N3CCC4(CC3)OCCO4)cc2)co1`, the INHIBITION is listed as 13.93%. The figure for `COCC(=O)N1CCCN(Cc2c(C)nc3ccc(Cl)cn23)CC1` is 12.43%. The same measure for `O=C(Cc1ccc2c(c1)OCCO2)N1CCCC(n2cccn2)C1` (configuration not stated): 56.12%. The same measure for `CC/C(C)=C/CCN1CCN(C)C2(CCNC(=O)CC2)C1` (configuration not stated): 20.2%; for `Cc1cncc(C2CCCN(C(=O)c3cnco3)C2)n1` (configuration not stated): -10.44%. As to `COCc1nc(C(=O)N2CCN(Cc3ccsc3)CC2)cs1`, the INHIBITION is 8.93%. The same measure for `CCn1cc(S(=O)(=O)N2CCC3(CCCN(CC4CCC4)C3=O)C2)cn1` (configuration not stated): 13.58%; for `O=C(c1ccoc1)N1CCc2ncc(Cn3cccn3)n2CC1`: 50.17%. In the case of `O=C(CCc1ccsc1)NS(=O)(=O)Cc1ccon1`, the INHIBITION amounted to -6.64%. The figure for `CC(C(=O)N1CCn2cncc2C1)N1C[C@@H](C)O[C@@H](C)C1` (some centres not stated) is -28.11%; for `O=C(Cn1ccc(=O)[nH]c1=O)NCc1cccnc1OCC(F)(F)F` it is 51.76%; for `Cc1cc(CN(C)C(=O)CN2CC3(CCNCC3)OC2=O)n(C)n1` it is 24.12%. The figure for `CN(CCn1cccn1)S(=O)(=O)c1cccc(Cl)c1C#N` is -26.2%; for `COCCNc1nc(NCCc2ccccc2)nc2nccnc12` it is -20.55%; for `COc1ccc2c(c1)CC(C1CCOCC1)N(C(=O)c1ccn(C)n1)C2` (configuration not stated) it is 15.61%. The same measure for `O=C(C[C@@H]1COC[C@H]2CN(Cc3ccc(F)cc3)C[C@@H]12)N1CCOCC1`: 20.74%; for `Cc1nc(CNCC2CCCN2c2cccnn2)no1` (configuration not stated): -12.31%; for `Cc1cc(N2Cc3cnn(CCO)c3C2)nc(-c2ccccc2)n1`: 67.53%. `Cc1ccc(CN2CCN(c3ncccc3C(N)=O)CC2CCO)cc1` (configuration not stated): the INHIBITION is given as 3.92%. The same measure for `CCNc1ncc(CN2C[C@H](C3CC3)[C@@H](N)C2)cn1`: -35.18%. The same measure for `CN(C)CCN(C)C(=O)Cn1cccc2cc(-c3ccc(F)cc3)nc1-2`: 31.81%; for `O=C(Cc1n[nH]c2ccccc12)N1CCCC1Cn1cccn1` (configuration not stated): -36.73%. The same measure for `CCCS(=O)(=O)N1CCC2(CC1)CN(c1ccccn1)CCO2`: 72.41%; for `COc1ncc(-c2nccn2CCN(C)C)cn1`: -37.29%.

`CC(C)NC(=O)c1cc2c(c3ccccc3n2C)n1C(=O)N(C)C`: the INHIBITION was 9.21%. The same measure for `CN(CC1Cc2ccccc2CN1C)c1nc(N)nc2c1CCNCC2` (configuration not stated): 52.98%. The figure for `CCn1ncc(Br)c1CN(C)S(=O)(=O)c1ccc(C)cc1` is 0.3%. The same measure for `CSc1nccc(NCc2cc3n(n2)CCCN(C(=O)C2CCC2)C3)n1`: -36.65%. As for `CCn1cnnc1CNC(=O)N1CCN(c2ccccc2OC)CC1`, the INHIBITION came to 33.61%. The same measure for `O=C(CCC(F)(F)F)N1CCCC2(CCC(=O)N(CC3CC3)C2)C1` (configuration not stated): -6.04%; for `O=C(c1ccc(F)c(F)c1)N1CCC(Cn2cc(CO)nn2)CC1`: 20.91%; for `CN1CCN(CC2(O)CCN(C(=O)CCc3ccccc3F)C2)CC1` (configuration not stated): -20.27%. The same measure for `CCSc1ccccc1C(=O)N1CCC(S(=O)(=O)c2nncn2C)CC1`: 59.08%. The figure for `O=C(NCCN1CCOCC1)c1ccc(-c2ccccc2)[nH]c1=O` is 40.47%. In the case of `Cc1cc(C2CCCN(CCc3ccccn3)C2)n[nH]1` (configuration not stated), the INHIBITION was -12.48%. The same measure for `O=C(c1cscn1)N1CC[C@@H]2[C@@H]1CCN2c1ccccn1`: 36.03%; for `Cc1cnc(N2CC(C(=O)N3CCOCC3)C3(CCOCC3)C2)nc1` (configuration not stated): 65.04%; for `COCCNc1ncc(-c2cccc(F)c2)c(-c2nccn2C)n1`: 27.12%. The same measure for `Cc1n[nH]c(C2CN(C(=O)c3ccc4c(c3)CCCC4)CCO2)n1` (configuration not stated): -1.87%; for `COc1ccc(C2CCCN2S(=O)(=O)c2cc(F)ccc2F)cc1` (configuration not stated): 7.24%. The same measure for `NC(=O)NCC(=O)N1CCCC(c2nccn2Cc2ccncc2)C1` (configuration not stated): 16.1%. As for `Cc1cc(C)n(C2CCCN(C(=O)CCNc3ncccn3)C2)n1` (configuration not stated), the INHIBITION came to 70.27%. The figure for `Cc1cc(C(=O)N2C[C@@H]3C(CN(C)CCc4ccccn4)[C@@H]3C2)c(C)o1` (some centres not stated) is 33.7%; for `COc1ccc(OCC2CCCN(Cc3ccncc3)C2)cc1` (configuration not stated) it is -1.29%; for `Cc1nocc1C(=O)N1CCc2c(CN(C)C)nn(C)c2C1` it is 51.81%. The same measure for `O=C(CCCOc1ccc(F)cc1F)N1CCCC1Cn1cccn1` (configuration not stated): 6.12%; for `NC(=O)C1CCN(C(=O)c2cccn2Cc2cccs2)C1` (configuration not stated): -8.9%. On to `O=C(N1CCCC1)C1(Cc2ccc(-c3cccs3)cc2)CCNC1` (configuration not stated), for which the INHIBITION was 17.24%. The same measure for `O=C(c1cnccn1)N1C[C@@H]2[C@@H](C1)OCC(=O)N2CC1CCCC1`: 31.65%; for `c1cnn([C@@H]2CN(Cc3nccs3)[C@@H]3CCCO[C@@H]32)c1`: 13.61%; for `CC(C)Nc1cccc(CC2CCN(S(C)(=O)=O)CC2)n1`: 52.82%.

`Cc1nc(-c2ccncc2)ncc1C(C)NC(=O)CN1CCCCC1` (configuration not stated): the INHIBITION is listed as 50.41%. The figure for `COCCN1CCC(C(=O)c2cc(F)ccc2F)CC1` is -11.34%; for `N#Cc1cccc(C(=O)N2CCCC(O)(CO)CC2)c1` (configuration not stated) it is 16.82%; for `Cc1cc(C(=O)N2C[C@@H](C(=O)O)[C@H](C(C)C)C2)cs1` it is -3.66%. As for `Cc1ccc(N2CC[C@H]3CN(C(=O)c4ccn(C)n4)C[C@H]3C2)nn1`, the INHIBITION was determined as -32.66%. For the molecule `Cn1cc(Cl)cc1C(=O)N1CCCN(Cc2ccccc2)CC1`, the INHIBITION is -7.88%.

As for `O=S(=O)(N1CCN(CC2CC2)CC1)N1CCCC1c1ccco1` (configuration not stated), the INHIBITION is -20.95%. Consider `CCc1ccc(C(=O)Nc2cccc(CN3CCCC3C(N)=O)c2)cc1` (configuration not stated), for which the INHIBITION is on record as 10.61%. The figure for `CN(CCCNC(=O)N1CCCC1c1ccsc1)c1ccccn1` (configuration not stated) is 63.95%; for `CN(C)CCNC(=O)c1ccc(OC2CCN(C(=O)CO)CC2)c(Cl)c1` it is 14.63%; for `CCOC(=O)N1CCC(C(=O)Nc2nnc(C(F)(F)F)[nH]2)CC1` it is -22.24%. As for `CCOCc1nc2c(c(NCCNC(C)=O)n1)CCN(C(C)=O)CC2`, the INHIBITION was found to be 18.28%.
